Values joined by “and” are separate entries in the source; they are usually repeats but may differ in a detail not shown here. Equal values may be shown once. Inconclusive results are not listed. Active and inactive are the calls of the source. Unless noted, calls follow the shape of the dose curve; as a rule, active = well fitted curve in the direction sought with a large enough effect; inconclusive = small, poorly fitted or top-dose-only effect, or another doubt; inactive = no such curve, though single readings can be large; an effect the other way counts as inactive or inconclusive.
Legend:
[1] = Cell Viability - Jurkat (AID 426;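 active = dose-dependent loss of cell ATP signal giving a full or clear fitted curve, ranked by lower potency value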;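 also: potency is read from the fitted curve at half-maximal effect; cells exposed to compound for 40 hours at 37 °C before ATP read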); settings: qHTS
How it was run: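 Seed 5000 Jurkat E6-1 cells/well; add compound; incubate 40 hr at 37 °C; add CellTiter-Glo; wait 20 min at room temperature; read luminescence. Fit concentration-response with Hill equation for AC50.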

[2] = Cell Viability - Hek293 (AID 427;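 active = compounds whose dose-response curve shows a full or clear partial loss of cell viability, called from curve shape rather than a numeric limit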;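 also: potency is read from the fitted curve at half-maximal effect; cells exposed to compound for 40 hours at 37 °C before reading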); settings: qHTS
How it was run: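 qHTS, human embryonic kidney (adenovirus-transformed) cells; 40 hr cpd, 37 °C; CellTiter-Glo ATP luminescence. Norm: DMSO = 0, 100 uM tamoxifen = 100% inhibition. Hill-fit AC50.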

[3] = Cell Viability - HUV-EC-C (AID 542); settings: HUV-EC-C endothelial cell viability, qHTS; series mostly up to 92.2 µM;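 also: cells exposed to compound for 40 hours; % is scaled to controls: 0 for no effect and ±100 for the full control effect; nearly all actives have a fitted effect of over 35% in size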
How it was run: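 Decrease in cellular ATP, quantified by luciferase luminescence, reflects toxicity in normal human vascular endothelial HUV-EC-C cells given compound for 40 hr in complete culture medium. Values are AC50s from concentration-response curves.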

[4] = Cell Viability - H-4-II-E (AID 543); settings: H-4-II-E rat hepatoma viability; series mostly up to 92.2 µM;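 also: cells exposed to compound for 40 hours; % is scaled to controls: 0 for no effect and ±100 for the full control effect; nearly all actives have a fitted effect of over 35% in size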
How it was run: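 Here, cytotoxicity is measured in the rat hepatoma line H-4-II-E as loss of intracellular ATP after 40 hr compound treatment, detected by luciferase luminescence.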

[5] = Cell Viability - SH-SY5Y (AID 544); settings: SH-SY5Y neuroblastoma cell viability; series mostly up to 92.2 µM;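 also: cells exposed to compound for 40 hours; nearly all actives have a fitted effect of over 55% in size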
How it was run: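 Cytotoxicity is scored as a concentration-dependent fall in intracellular ATP in human SH-SY5Y cells treated 40 hr in complete culture medium. Potency is expressed as AC50 from a Hill equation fit.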

[6] = Cellular Toxicity (caspase-3) SHSY5Y (AID 657); settings: SH-SY5Y caspase-3 activation, DMSO zero, 10 µM staurosporine = 100%; series mostly up to 91.7 µM;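 also: cells exposed to compound for 16 hours at 37 °C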
How it was run: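 Luminescent caspase-3/7 readout (aminoluciferin release) in SH-SY5Y cells after 16 h compound exposure in complete medium. Activity scaled between DMSO basal and 10 uM staurosporine as 100%; concentration-response fitted to Hill equation for AC50.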

[7] = Cellular Toxicity (caspase-3) SK-N-SH (AID 661); settings: SK-N-SH caspase-3 activation, qHTS, DMSO as zero, staurosporine as full; series mostly up to 91.7 µM
How it was run: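 Caspase 3/7 activation is measured as a luminescence increase from aminoluciferin released by substrate cleavage in SK-N-SH cells after 16 hr compound treatment; values are AC50 from concentration-response curves.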

[8] = Cellular Toxicity (caspase-3) H-4-II-E (AID 663); settings: H-4-II-E rat hepatoma; Potency: caspase-3 activation; series mostly up to 92.2 µM;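 also: cells exposed to compound for 16 hr before readout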
How it was run: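 Apoptosis induction is scored as increased luminescence from caspase 3/7 substrate cleavage in rat hepatoma H-4-II-E cells exposed to compound for 16 hr. Activity is scaled between DMSO and 100 uM tamoxifen.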

[9] = Cellular Toxicity (caspase-3) N2a (AID 665); settings: N2a cells, luminescence, normalized: DMSO 0%, 10 µM staurosporine 100%; series mostly up to 92.2 µM;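 also: compound exposure lasted 16 h at 37 °C before readout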
How it was run: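 Plated mouse neuroblastoma N2a cells received titrated compounds for 16 h in complete medium. Caspase activity was then detected with a peptide-aminoluciferin luminescent reagent.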

[10] = Cellular Toxicity (caspase-3) NIH 3T3 (AID 666); settings: NIH 3T3 caspase-3 activation, apoptosis/toxicity, 0% DMSO, 100% is 100 µM tamoxifen; series mostly up to 92.2 µM;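 also: caspase signal read after 16 h compound exposure; 0% = DMSO basal and 100% = 100 µM tamoxifen stimulation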
How it was run: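 Concentration-response qHTS in NIH 3T3 mouse fibroblasts scores caspase-3/7 activation as rising luminescence after 16 hr compound exposure. Signals are scaled between DMSO-only and 100 uM tamoxifen.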

[11] = Cell Viability - LYMP1-002 - Assay at 16 hr (AID 948); settings: LYMP1-002 lymphoblastoid cell viability; series mostly up to 92.2 µM;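 also: 0% = DMSO alone and full effect = 92 µM tetraoctylammonium bromide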
How it was run: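 LYMP1-002 human lymphoblastoid cells, 2500/well; 5 hr 37 C; cpd 16 hr 37 C; CellTiter-Glo 30 min RT; luminescence (ATP). Concentration-response, Hill-fit AC50. Pos ctrl tetraoctylammonium bromide.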

[12] = MultiTox-Fluor Cytotoxicity Assay - LYMP1-002 - Live Cells (AID 955); settings: LYMP1-002 lymphoblastoid live-cell protease fluorescence viability; series mostly up to 46.1 µM; also: % is scaled to controls: 0 for no effect and ±100 for the full control effect
How it was run: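 Cytotoxicity in the human lymphoblastoid line LYMP1-002 is measured as loss of live-cell protease activity after 16 h treatment in complete culture medium. AC50 is derived from Hill-equation fits of qHTS concentration-response data.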

[13] = MultiTox-Fluor Cytotoxicity Assay - LYMP1-003 - Dead Cells (AID 961); settings: LYMP1-003 lymphoblastoid cells, dead-cell protease fluorescence; series mostly up to 92.2 µM;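 also: cells exposed to compound for 16 h at 37 °C; nearly all actives have a fitted effect of over 70% in size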
How it was run: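 LYMP1-003 lymphoblastoid, 2500 cells/well, 5 hr settle then 16 hr cpd at 37 C; MultiTox-Fluor reagent 60 min RT; Ex/Em 485/520 dead-cell signal; norm. DMSO = 0%, 15 uM tetraoctylammonium bromide = 100%; Hill AC50.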

[14] = Cell Viability - LYMP2-003 (AID 965); settings: LYMP2-003 lymphoblastoid cell viability; series mostly up to 92.2 µM;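 also: cells exposed to compounds for 24 h before reading; 0% = DMSO only and full effect = 92 µM tetraoctylammonium bromide; nearly all actives have a fitted effect of over 50% in size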
How it was run: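 CellTiter-Glo luminescence (cellular ATP) after 24 h compound exposure at 37 C in complete medium; 2500 cells/well, 5 h settling beforehand. Concentration-response fitted to standard Hill equation for AC50. Tetraoctylammonium bromide served as positive control.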

[15] = Cell Viability - LYMP2-018 (AID 985); settings: LYMP2-018 lymphoblastoid cells, viability (qHTS); series mostly up to 92.2 µM;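 also: compound exposure lasted 24 hr at 37 °C; plate controls were DMSO only for no effect and tetraoctylammonium bromide at 92 µM for full effect; nearly all actives have a fitted effect of over 50% in size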
How it was run: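 Acute cytotoxicity is scored as a concentration-dependent drop in intracellular ATP after 24 hr exposure of the lymphoblastoid line in complete culture medium, measured by luciferase luminescence. Potency is expressed as AC50 from Hill modelling.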

[16] = Cell Viability - LYMP2-020 (AID 986); settings: series mostly up to 92.2 µM;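 also: plate controls were DMSO only for no effect and tetraoctylammonium bromide at 92 µM for full effect; nearly all actives have a fitted effect of over 55% in size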
How it was run: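 Acute cytotoxicity in a human lymphoblastoid line is scored as a concentration-dependent fall in cellular ATP after 24 hr at 37 C in complete medium. The positive control is tetraoctylammonium bromide, and potency is given as Hill-fit AC50.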

[17] = Cell Viability - LYMP2-022 (AID 987); settings: LYMP2-022 lymphoblastoid cell viability; series mostly up to 92.2 µM;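 also: cells exposed to compound for 24 hr; 0% = DMSO alone and full effect = tetraoctylammonium bromide at 92 µM; nearly all actives have a fitted effect of over 55% in size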
How it was run: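 Acute toxicity in a human lymphoblastoid line is scored as decreased intracellular ATP after 24 hr compound treatment at 37 C. ATP is measured by CellTiter-Glo luminescence; curves are fitted with the Hill equation to give AC50.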

[18] = Cell Viability - LYMP2-024 (AID 988); settings: LYMP2-024 lymphoblastoid cell viability; series mostly up to 92.2 µM;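 also: cells exposed to compound for 24 hr at 37 °C; plate controls were DMSO only for no effect and 92 µM tetraoctylammonium bromide for full effect; nearly all actives have a fitted effect of over 60% in size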
How it was run: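 Acute toxicity is measured as concentration-dependent loss of intracellular ATP in a human lymphoblastoid line treated 24 hours at 37 C. Luciferase luminescence quantifies ATP; AC50 values come from standard Hill-equation modelling.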

[19] = qHTS assay for small molecule antagonists of retinoid X receptor alpha signaling (AID 588546); settings: HEK293T RXRa-UAS-bla, beta-lactamase ratio, antagonist mode; measured here: W530 green channel, cytotoxicity proxy;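 also: cells stimulated with 9-cis-retinoic acid as agonist; % is scaled to controls: 0 for no effect and ±100 for the full control effect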
How it was run: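 Beta-lactamase reporter inhibition, read as CCF4 fluorescence ratio (ex 405, em 460/530 nm) after 2 h at RT. HEK293T UAS-bla cells, 2500/well, were stimulated with 9-cis-RA at 500 or 100 nM final alongside test compound for 18 h at 37 C.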

[20] = qHTS assay for cell viability of HEK293 cells (AID 743288); settings: ATP luminescence (CellTiter-Glo), 18 h; max response: stronger effect = lower value; also: nearly all actives have a fitted effect of over 50% in size; also: potency is read from the fitted curve at half-maximal effect; as to max response: % is scaled to controls: 0 for no effect and ±100 for the full control effect
How it was run: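 Environmental chemicals tested in qHTS format against parental HEK293 cells; 18 h treatment, 37 C; read-out ATP luminescence (CellTiter-Glo), 30 min RT development.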

C=Cc1ccccc1Cl
inactive: Potency [1] > 92 µM | Potency [2] > 92 µM | outcome [3] | Potency [4] | Potency [5] | outcome [6] | outcome [7] | Potency [8] | outcome [9] | outcome [10] | Potency [11] | Potency [12] | Potency [13] | Potency [14] | Potency [15] | Potency [16] | Potency [17] | Potency [18] | max response [20] 6.21%
-3.63%: max response [19]

O=C1c2ccccc2C(=O)C1c1ccc2ccccc2n1
-3.83%: max response [19]
inactive: outcome [3] | Potency [5] | outcome [6] | outcome [7] | Potency [8] | outcome [9] | Potency [11] | Potency [12] | Potency [13] | Potency [14] | Potency [15] | Potency [16] | Potency [17] | Potency [18]
active: Potency [20] 39.8 µM

Clc1cc(Cl)c(Cl)cc1Cl
-13.2% and -12.3%: max response [19]
inactive: Potency [1] > 92 µM | Potency [2] > 92 µM | outcome [3] | Potency [4] | Potency [5] | outcome [6] | outcome [7] | Potency [8] | outcome [9] | outcome [10] | Potency [11] | Potency [12] | Potency [13] | Potency [14] | Potency [15] | Potency [16] | Potency [17] | Potency [18] | max response [20] 3.48% and -4.31%

Source: PubChem BioAssay (NCATS)
